The values below come from PubChem BioAssay (EPA / NIEHS).

Records with an inconclusive call do not appear. Activity calls are given as the source filed them. The calls were made as follows, unless noted: active = hit-call score of the fitted dose curve at least 0.9, where 1 is the maximum; inconclusive = response in the unintended direction; inactive = score below 0.9.

A short description of assay [1]: Tanguay_ZF_120hpf_PFIN_legacy: (Legacy) Oregon State University Tanguay Lab 120 Hour Post-fertilization zebrafish Assay for Pectoral Fin Malformation (AID 2283648).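 Also: each larva judged yes or no for fin defect by brightfield with dead larvae skipped.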 An outline of the steps:
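5D WT zebrafish; pronase dechorionation 4 hpf; 1 embryo/well at 6 hpf; static exposure to 120 hpf, 28C, sealed, foil-covered; final DMSO 0.64% v/v; 5 uM trimethyltin chloride positive control; fin defect scored yes/no.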

The nature of assay [2]: Tanguay_ZF_120hpf_CFIN_legacy: (Legacy) Oregon State University Tanguay Lab 120 Hour Post-fertilization zebrafish Assay for Caudal Fin Malformation (AID 2283649). An outline of the steps:
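Binary presence or absence of caudal fin malformation at 120 hpf, read by brightfield microscopy, with DMSO as baseline. Larvae came from 5D wild-type embryos exposed statically from 6 hpf at 28C after pronase dechorionation.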

Assay [3] can be described thus: Tanguay_ZF_120hpf_CIRC_legacy: (Legacy) Oregon State University Tanguay Lab 120 Hour Post-fertilization zebrafish Assay for Circulatory Malformation (AID 2283651). An outline of the steps:
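Using wild-type Tropical 5D zebrafish, we exposed dechorionated embryos from 6 to 120 hpf in embryo medium with 0.64% DMSO. Circulatory defects were scored as present or absent; 5uM trimethyltin chloride served as positive control.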

Assay [4] can be described thus: Tanguay_ZF_120hpf_SWIM_legacy: (Legacy) Oregon State University Tanguay Lab 120 Hour Post-fertilization zebrafish Assay for Swim Bladder Malformation (AID 2283654).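 Also: swim bladder malformation in each larva scored yes or no under brightfield.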 An outline of the steps:
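Embryos lacking chorions were exposed individually and statically to test chemical from 6 to 120 hpf at 28C, with 0.64% DMSO as vehicle. At 120 hpf, swim bladder malformation was recorded as present or absent by brightfield microscopy.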

Assay [5] is described as follows: Tanguay_ZF_120hpf_TRUN_legacy: (Legacy) Oregon State University Tanguay Lab 120 Hour Post-fertilization zebrafish Assay for Truncated Body (AID 2283655). An outline of the steps:
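Truncated body is recorded as a binary endpoint at 120 hpf by brightfield imaging of wild-type 5D larvae. Exposure runs statically from 6 hpf at 28C with 0.64% DMSO; embryos dying earlier are not scored.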

Assay [6] in a line: Tanguay_ZF_120hpf_NC_legacy: (Legacy) Oregon State University Tanguay Lab 120 Hour Post-fertilization zebrafish Assay for Notochord and Tail Malformation (AID 2283656). An outline of the steps:
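Dechorionated 5D zebrafish, 1/well from 6 hpf; static exposure to 120 hpf, 28C, sealed, dark; final DMSO 0.64% v/v. NC scored binary (present/absent); dead embryos not scored. Fit vs DMSO baseline, gain direction.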

Assay [7] is described as follows: Tanguay_ZF_120hpf_TR_legacy: (Legacy) Oregon State University Tanguay Lab 120 Hour Post-fertilization zebrafish Assay for Touch Response (AID 2283667). An outline of the steps:
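5D WT embryos; static exposure to 120 hpf, 28C, sealed/dark; DMSO 0.64% v/v final. TR scored present/absent; dead embryos excluded. Pos ctrl 5uM trimethyltin chloride.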

Assay [8] in a line: STM_H9_OrnithineISnorm_perc: Stemina devTOX quickPredict H9 human embryonic stem cell (hESC)-based Assay for Ornithine (ORN) Metabolite Biomarker, Normalized (AID 2283712; active = hit-call score of the fitted dose curve at least 0.9, where 1 is the maximum; inactive = score below 0.9;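 also: ornithine released into spent medium during last day measured by mass spectrometry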). An outline of the steps: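 Cells: undifferentiated H9 hESC. Dosing: 72 h, media replaced every 24 h. Sample: final 24-h conditioned media, 40% acetonitrile. Read: UPLC-HRMS ornithine area vs 13C standard, % DMSO control.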

Assay [9] in a line: STM_H9_CystineISnorm_perc: Stemina devTOX quickPredict H9 human embryonic stem cell (hESC)-based Assay for Cystine (CYSS) Metabolite Biomarker, Normalized (AID 2283713; active = hit-call score of the fitted dose curve at least 0.9, where 1 is the maximum; inactive = score below 0.9). An outline of the steps: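 Secreted cystine was measured by UPLC-HRMS in H9 hESC medium after 72h compound exposure with 24-hourly replenishment. Values are standard-normalized areas relative to 0.1% DMSO.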

The nature of assay [10]: STM_H9_OrnCyssISnorm_ratio: Stemina devTOX quickPredict H9 human embryonic stem cell (hESC)-based Assay for Ornithine (ORN):Cystine (CYSS) Ratio (AID 2283714). An outline of the steps:
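Steps: H9 hESCs in pluripotent state dosed 72h, medium plus compound renewed every 24h; conditioned medium from the final 24h deproteinized in 40% acetonitrile; ORN and CYSS quantified by UPLC-HRMS with C13 spike-ins; ratio relative to vehicle.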

Assay [11] can be described thus: Tanguay_ZF_120hpf_SOMI_legacy: (Legacy) Oregon State University Tanguay Lab 120 Hour Post-fertilization zebrafish Assay for Somite Malformation (AID 2283647). An outline of the steps: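 Read-out: presence or absence of somite malformation in 120 hpf larvae, gain-of-signal relative to DMSO baseline. Embryos lacked chorion (pronase, 4 hpf) and were exposed statically from 6 hpf at 28C; dead larvae not scored.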

Read-out in assay [12]: solute carrier (SLC22A6), SLC22A6 (gene 9356)
The assay is described as follows: LTEA_HepaRG_SLC22A6: Life Technologies and Expression Analysis (LTEA) Assay for solute carrier (SLC22A6) using HepaRG (AID 2283653; active = hit-call score of the fitted dose curve at least 0.9, where 1 is the maximum; inactive = score below 0.9). The note with it: mRNA level, 48 h; actives raise or lower the signal. An outline of the steps:
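Read-out is SLC22A6 transcript level by qRT-PCR, normalised to three housekeeping genes and fitted for gain or loss relative to 0.5% DMSO vehicle. Human HepaRG cells received chemicals at up to 100 uM for 48 h.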

Read-out in assay [13]: solute carrier (SLC10A1), SLC10A1 (gene 6554)
In words: LTEA_HepaRG_SLC10A1: Life Technologies and Expression Analysis (LTEA) Assay for solute carrier (SLC10A1) using HepaRG (AID 2283657; active = hit-call score of the fitted dose curve at least 0.9, where 1 is the maximum; inactive = score below 0.9). The note with it: mRNA level, 48 h; actives raise or lower the signal. An outline of the steps:
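Transcript levels were measured by qRT-PCR after human HepaRG cells received test chemical for 48 hours, up to 100 uM in half-log dilutions. Values come from bidirectional concentration-response fitting relative to 0.5% DMSO vehicle.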

Read-out in assay [14]: matrix metalloproteinase-1 (MMP1), MMP1 (gene 4312)
The assay is described as follows: LTEA_HepaRG_MMP1: Life Technologies and Expression Analysis (LTEA) Assay for matrix metalloproteinase-1 (MMP1) using HepaRG (AID 2283658; active = hit-call score of the fitted dose curve at least 0.9, where 1 is the maximum; inactive = score below 0.9). The note with it: mRNA level, 48 h; actives raise or lower the signal. An outline of the steps:
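HepaRG, ~100,000 cells/well, 48 h pre-culture; serum-free induction medium; test chemical 8 conc (max 100 uM, half-log), duplicate, 48 h; 0.5% DMSO; qRT-PCR MMP1, housekeeping-normalized; gain/loss fit vs DMSO.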

Read-out in assay [15]: Cytochrome P450 (CYP24A1_1), CYP24A1 (gene 1591)
The assay is described as follows: LTEA_HepaRG_CYP24A1_1: Life Technologies and Expression Analysis (LTEA) Assay for Cytochrome P450 (CYP24A1_1) using HepaRG (AID 2283671; active = hit-call score of the fitted dose curve at least 0.9, where 1 is the maximum; inactive = score below 0.9). As to conditions: mRNA level, 48 h; actives raise or lower the signal. An outline of the steps:
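In this test, gene induction or suppression of CYP24A1 in human HepaRG liver cells is measured by qRT-PCR after 48 h chemical treatment (eight concentrations, maximum 100 uM). Values are fitted bidirectionally relative to DMSO.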

The nature of assay [16]: Tanguay_ZF_120hpf_PIG_legacy: (Legacy) Oregon State University Tanguay Lab 120 Hour Post-fertilization zebrafish Assay for Pigmentation Malformation (AID 2283650). An outline of the steps:
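Pronase dechorionation at 4 hpf; embryos plated at 6 hpf, one per well; static exposure, sealed and foil-covered, 28C, to 120 hpf; pigmentation read by brightfield, binary; DMSO 0.64% baseline, 5uM trimethyltin chloride positive control.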

Assay [17] has as its system Thyroperoxidase (TPO), gene 54314. The assay is described as follows: CCTE_Simmons_AUR_rTPO: CCTE's Amplex UltraRed Assay for Thyroperoxidase (TPO) Inhibition, Simmons Lab (AID 2283662).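 Also: potency for loss of signal meaning inhibition of peroxidase activity.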 An outline of the steps:
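Rat thyroid microsomes (5 ug protein) were incubated with test compound (8 concentrations, 5 nM–87.5 uM final, 0.5% DMSO), 25 uM Amplex UltraRed and 300 uM H2O2 in 200 mM phosphate buffer for 30 min at 37C in the dark; fluorescence read at 544/590 nm.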

Assay [18] in a line: CCTE_Simmons_CellTiterGLO_HEK293T: Viability Assessment in CCTE's Assays for Thyroperoxidase (TPO) Inhibition, Simmons Lab (AID 2283665).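 As to AC50: cells exposed to compound for 24 h before readout; actives reduce ATP signal below DMSO vehicle meaning cytotoxicity.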 An outline of the steps:
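Cytotoxicity counter-screen: human HEK293T cells in low-serum (1% FBS) medium receive test chemical, 5 nM to 87.5 uM final, for 24 h; ATP is quantified by luciferase luminescence.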

Read-out in assay [19]: kallikrein-3 (KLK3), KLK3 (gene 354)
In words: LTEA_HepaRG_KLK3: Life Technologies and Expression Analysis (LTEA) Assay for kallikrein-3 (KLK3) using HepaRG (AID 2283652; active = hit-call score of the fitted dose curve at least 0.9, where 1 is the maximum; inactive = score below 0.9). As to conditions: mRNA level, 48 h; actives raise or lower the signal. An outline of the steps: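 Differentiated human HepaRG cells in serum-free induction medium exposed 48 h in duplicate, eight-point half-log series from 100 uM in 0.5% DMSO. KLK3 mRNA by qRT-PCR, normalised to ACTB, GAPDH, POLR2A; bidirectional fit versus DMSO.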

On to `OCCO`, for which the call in assay [1], in [2], in assay [3], in [4], in assay [5] and in assay [6] was inactive. Moreover, the outcome in [7], in assay [8], in [9] and in assay [10] was inactive.
Regarding `CCO[Si](CCCNC(N)=O)(OCC)OCC`, the molecule was called inactive in assay [11], in [1], in assay [3], in [4], in assay [5] and in [6]. Further, the outcome in assay [7] was inactive.
Take `O=C=NCCCCCCN=C=O`: the molecule was classed as inactive in [2], in [3], in assay [5], in assay [9] and in [10]. Besides, the AC50 in assay [8] was 0.0164 µM (active).
On to `Cc1occc1C(=O)Nc1ccc(C(=O)N2CCC(F)(F)/C(=C\C(=O)N3CCC(N4CCCCC4)CC3)c3ccccc32)cc1`, for which the result in assay [11], in [1], in [2], in assay [12], in [5] and in assay [6] was inactive. In addition, the molecule was classed as inactive in [14], in assay [7] and in assay [15]. Besides, the AC50 in assay [13] was 41.9 µM (active).
Turning to `Cc1ccc2oc(CN(Cc3ccccc3)C(=O)Nc3c(F)cc(F)cc3F)c(-c3ccc(Cl)cc3)c2c1`, the result in [11], in [2], in assay [16], in assay [3], in assay [5] and in assay [6] was inactive. Besides, in assay [7], the molecule was called inactive.
Turning to `O=C(OCCCCCCOC(=O)c1ccccc1)c1ccccc1`, the call in [11], in [2], in assay [3], in [5], in assay [6] and in assay [7] was inactive.
For `CCCCOC(=O)CC(CC(=O)OCCCC)(OC(C)=O)C(=O)OCCCC`, the result in assay [1], in [3], in assay [4], in assay [5] and in assay [7] was inactive.
Turning to `O=C1O[C@H]([C@@H](O)CO)C(O)=C1O`, the molecule was called inactive in assay [11], in [1], in assay [2], in [3], in assay [5] and in assay [6]. Besides, the molecule was classed as inactive in assay [18] and in [7]. In addition, in assay [17], the AC50 is 43.8 µM (active).
On to `CC(C)(C)c1csc(-c2cc3cc(OCc4ccccc4CC(=O)O)ccc3o2)n1`, for which the molecule was called inactive in [11], in assay [1], in [3], in assay [19], in assay [12] and in [4]. The molecule was called inactive in assay [5], in [6], in assay [14], in assay [7] and in assay [15]. Also, the AC50 is 24.4 µM (active) in assay [13], 43.8 µM (active) in assay [17] and 22.4 µM (active) in assay [18].
For the molecule `Cc1cc2c(cc1C(F)(F)F)N(C(=O)Nc1ccc(Oc3cccnc3C)nc1)CC2`, the molecule was classed as inactive in assay [11], in assay [2], in assay [16], in assay [4], in assay [5] and in [6]. In assay [7], the molecule was classed as inactive.
On to `Cc1cn([C@H]2C[C@H](N=[N+]=[N-])[C@@H](CO)O2)c(=O)[nH]c1=O`, for which the call in [11], in assay [2], in assay [3], in [4], in assay [5] and in assay [6] was inactive. Moreover, the call in assay [7] and in [8] was inactive. Besides, the figures for the AC50 in assay [9] and in assay [10] were 2.32 µM (active) and 4.02 µM (active), respectively.
